Source: PubChem BioAssay (NCI)
This is part of a sample that, as a whole, favours compounds with a hit. Of some 79,000 tested, about 15% had one in any assay. Activity calls are given as the source filed them. Rule as the data show it: active = growth inhibition above about 70%; inactive = the rest.

What was measured:
[1] = NCI Yeast Anticancer Drug Screen. Data for the rad50 strain (AID 155);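 also: 0% = growth of vehicle-only cultures of the same strain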; details: S. cerevisiae rad50 strain growth inhibition; at 50.0 µM; active compounds read high
How it was run: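 Cells are treated with compound, grown, and their growth is then scored against vehicle-only cultures of the same repair-deficient yeast strain.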

[2] = NCI Yeast Anticancer Drug Screen. Data for the mec2-1 strain (AID 157); details: S. cerevisiae mec2-1 strain, at 50.0 µM, active compounds read high
How it was run: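 Readout is yeast growth inhibition, normalised to vehicle-treated controls, in the mec2-1 strain exposed to compound.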

[3] = NCI Yeast Anticancer Drug Screen. Data for the sgs1 mgt1 strain (AID 161);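 also: 0% = growth of cultures given vehicle only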; details: S. cerevisiae sgs1 mgt1 strain, at 50.0 µM, active compounds read high
How it was run: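 Compounds are added to genetically altered yeast, and growth is compared with cultures given vehicle alone to give percent inhibition.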

[4] = NCI Yeast Anticancer Drug Screen. Data for the cln2 rad14 strain (AID 165);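 also: 0% = growth equal to vehicle treated cultures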; details: S. cerevisiae cln2 rad14 strain, at 50.0 µM, active compounds read high
How it was run: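 Relative to vehicle controls, growth inhibition of compound-treated cln2 rad14 yeast was recorded.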

[5] = NCI Yeast Anticancer Drug Screen. Data for the bub3 strain (AID 167); details: S. cerevisiae bub3 mutant strain, at 50.0 µM, active compounds read high
How it was run: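 Part of a panel of yeast mutants defective in DNA damage repair or cell cycle regulation. Each strain is grown with compound, and inhibition is calculated relative to solvent-treated cultures.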

[6] = NCI Yeast Anticancer Drug Screen. Data for the mlh1 rad18 strain (AID 175); details: S. cerevisiae mlh1 rad18 strain growth inhibition; at 50.0 µM; active compounds read high
How it was run: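 Test agents were incubated with a yeast strain of defined genotype (DNA damage repair defect). Inhibition of growth was derived by comparison with vehicle-exposed cultures.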

Measured: growth inhibition

O=C(NC(=O)c1cc2cc(Br)cc(Br)c2oc1=O)Oc1ccccc1
inactive: [1] 24.9% | [2] 19.4% | [3] 14.1% | [4] 25.4% | [5] -2.55% | [6] 13.1%

CCOC(=O)c1cc2c(OC)cc(OC)cc2oc1=O
inactive: [1] 21.8% | [2] 2.6% | [3] 25.1% | [4] 32.8% | [5] 28.9% | [6] 2.55%

Cc1cccc(C(=O)NCCN(C)C)c1[N+](=O)[O-]
inactive: [1] 5.55% | [2] -20.9% | [3] 1.2% | [4] 14.9% | [5] -16.4% | [6] 3.35%

COc1ccc(-c2cc(=O)cc(C(N)=O)o2)cc1
inactive: [1] -1.1% | [2] -1% | [3] 4.6% | [4] -13.8% | [5] 11.2% | [6] 17.2%

N#Cc1cc(-c2ccccc2)c[nH]c1=O
inactive: [1] -8.55% | [2] -1.45% | [3] -4.6% | [4] -36.9% | [5] -1.25% | [6] -1.55%

O=C(O)[C@@H]1CCC(=O)N1C(c1ccc2c(c1)OCO2)c1ccc2c(c1)OCO2
inactive: [1] -52.2% | [2] -18.1% | [3] -31.1% | [4] 4.35% | [5] -15.1% | [6] -24.4%

O=C1c2cccc3c(Br)ccc(c23)C(=O)N1CCCN1CCOCC1
active: [2] 77.7% | [3] 80.2% | [4] 86.7% | [5] 92.5%
inactive: [1] 63.5% | [6] 60.2%

CC1CC(C)c2ccccc21 (stereo not given)
inactive: [1] 42.3% | [2] 27.4% | [3] 17.8% | [4] 39.3% | [5] 0.3% | [6] 2.4%

CC(=O)Oc1c(C(C)C)cccc1C(C)(C)C
inactive: [1] -10.8% | [2] -9.95% | [3] -1.1% | [4] -14.1% | [5] -34.1% | [6] -13.5%

O=C(O)C(=O)Cc1ccc(Br)cc1[N+](=O)[O-]
inactive: [1] 5.45% | [2] -6.6% | [3] 1.8% | [4] -3% | [5] 1.45% | [6] 12.2%

CCCCCC/C(CC(=O)CCC(=O)NCCc1ccccc1)=N\NC(=O)c1ccc2ccccc2c1O
inactive: [1] 25% | [2] 20.2% | [3] 32.6% | [4] -49.2% | [5] 2.5% | [6] 45.5%

CN(C)B(B(N(C)C)N(C)C)N(C)C
inactive: [1] 13.7% | [2] 17.4% | [3] 35.6% | [4] 22.4% | [5] 13.8% | [6] 34.8%

COC(=O)c1ccccc1/C=C1\Cc2cc3c(cc2C1=O)CCC3
inactive: [1] -31.6% | [2] -45% | [3] -1.45% | [4] 5.65% | [5] -4.45% | [6] -8.05%

Cc1cn2cc(-c3cccs3)nc2s1
inactive: [1] 15.2% | [2] -1% | [3] 19.4% | [4] 18.6% | [5] -7.8% | [6] 15.1%

O=c1c(O)c(-c2cccnc2)oc2ccc(Cl)cc12
inactive: [1] -2.1% | [2] 17.8% | [3] 12.8% | [4] 21.6% | [5] 16.7% | [6] 0.4%

O=C1C2=Cc3ccccc3CCN2c2ccc([N+](=O)[O-])cc21
inactive: [1] -28.9% | [2] 5.35% | [3] -39.4% | [4] -7% | [5] 1.7% | [6] -24.2%

Cc1nn(C(=O)Cc2ccccc2)c2c1C(c1ccc([N+](=O)[O-])cc1)SC(N)=N2 (stereo not given)
inactive: [1] 11.4% | [2] 9.9% | [3] 22.4% | [4] 15.8% | [5] 8.15% | [6] 9.75%

CC1CCCC(C(O)CC2CC(=O)NC(=O)C2)C1O (stereo not given)
inactive: [1] 17.4% | [2] -3.65% | [3] 3.5% | [4] -29.8% | [5] 1.7% | [6] 4.45%

CCOC(=O)/C=C\SCC(=O)OCC
inactive: [1] -8.95% | [2] -4.1% | [3] -6.3% | [4] -33.4% | [5] 4.1% | [6] -14.9%

Cc1cc2ccccc2c[n+]1CC(O)CBr (stereo not given)
inactive: [1] -5.45% | [2] 7.05% | [3] 11.3% | [4] -36.8% | [5] -11.4% | [6] 5.9%

CCOC1C(=O)C=COC1C(C)C (stereo not given)
inactive: [1] -2.5% | [2] -4.65% | [3] -2.75% | [4] 1.7% | [5] -1.75% | [6] -12.2%

c1ccc(CN2CCC(N3CCCC3)CC2)cc1
inactive: [1] -22.7% | [2] -26.1% | [3] -22% | [4] 10.7% | [5] -23.3% | [6] -29.9%

CC(=O)OCC1Cn2c(c(-c3ccccc3)c(=O)[nH]c2=S)O1 (stereo not given)
inactive: [1] -9.15% | [2] 14.5% | [3] 5.95% | [4] -1.95% | [5] -6.35% | [6] 8.25%

CC(C)(C(=O)O)c1ccccc1C(=O)c1ccccc1
inactive: [1] -10.7% | [2] 12.1% | [3] 0.15% | [4] 49.3% | [5] -0.75% | [6] 14.3%

CCN(CC)CCOC(=O)c1ccc(N=Nc2cc(NC(C)=O)ccc2O)cc1
inactive: [1] 3.35% | [2] -3.7% | [3] -0.7% | [4] 4.15% | [5] 2.35% | [6] 5.05%

Cn1c(COc2ccc(/C=N\NC(=O)c3ccc(C(=O)N/N=C/c4ccc(OCc5c[n+]6ccccc6n5C)cc4)cc3)cc2)c[n+]2ccccc12
inactive: [1] -5% | [2] 3.5% | [3] -2.85% | [4] 26.7% | [5] 1.6% | [6] -36.8%

Cc1ccccc1NC(=S)NC(=O)c1ccccc1
inactive: [1] 30.9% | [2] 19.2% | [3] 62.8% | [4] -34.8% | [5] 64% | [6] 48.2%

ClCC(OCc1ccccc1)OCc1ccccc1
inactive: [1] -21.6% | [2] 4.8% | [3] -4.45% | [4] -36% | [5] 12.4% | [6] 17.1%

CC(=O)OC1CC2CCCCC2CC1[N+](C)(C)C (stereo not given)
inactive: [1] 2.25% | [2] 7.3% | [3] 13.8% | [4] -1.15% | [5] 3.3% | [6] -35.8%

Cc1ncc(CO)c(/C=N\NC(N)=S)c1O
inactive: [1] 9.85% | [2] 4.7% | [3] 8.3% | [4] -48.5% | [5] -39.1% | [6] -7.25%

COc1cc(C)c(C2NC(=O)c3ccccc3N2)cc1C (stereo not given)
inactive: [1] 10.1% | [2] 2.8% | [3] -10.1% | [4] 17.4% | [5] -2.55% | [6] -4.55%

O=C(NCCCCCCNC(=O)Nc1cccc2ccccc12)Nc1cccc2ccccc12
inactive: [1] -13.9% | [2] -14.4% | [3] 7.05% | [4] -7.75% | [5] -2.3% | [6] -13.6%

Nc1ccc2c(c1)-c1ccccc1C2O (stereo not given)
inactive: [1] -1.2% | [2] -19.1% | [3] -37.8% | [4] -60.9% | [5] -17.1% | [6] -16.4%

COc1cc(OC2OC(CO)C(O)C(O)C2O)c2c(O)c3c(=O)cc(C)oc3cc2c1 (stereo not given)
inactive: [1] 12.8% | [2] 19.4% | [3] 2.05% | [4] 20.7% | [5] 2.55% | [6] 3.8%

O=C1C(N=Nc2ccc([N+](=O)[O-])cc2)Sc2nc3ccccc3n21 (stereo not given)
inactive: [1] 25.8% | [2] -39.9% | [3] 7.6% | [4] -14.5% | [5] -2.2% | [6] 12.2%

CN(C)c1cc[n+](-c2c([O-])c3ccccc3n(-c3ccccc3)c2=O)cc1
inactive: [1] 20.1% | [2] 6.1% | [3] 14.2% | [4] 12.7% | [5] 4.8% | [6] 21%

CN1CN=C(Sc2ccc(Cl)cc2[N+](=O)[O-])NC1
inactive: [1] -22.2% | [2] -35.9% | [3] -22.1% | [4] -5% | [5] -6.9% | [6] -11.7%

NC(=O)N/N=C1/CCC(O)CC1CC(=O)O (stereo not given)
inactive: [1] -7.85% | [2] -4.75% | [3] -7.05% | [4] 12.7% | [5] -57.9% | [6] -2.95%

COc1ccc2c(ccc3[nH]c4c(C)cnc(NCCCN)c4c32)c1
inactive: [1] -39.6% | [2] -31.8% | [3] -29.3% | [4] -15.1% | [5] -17.4% | [6] -39.8%

COc1ccc(C(=O)c2ccc(Cl)cc2)c(O)c1OC
inactive: [1] -5.85% | [2] -6.55% | [3] -1.7% | [4] 3.9% | [5] 19.4% | [6] -9.4%
